# Several values for one entry are separate records, joined by “and”; a condition that tells them apart may be missing. Identical values can stand only once. Inconclusive results are not listed. A call without a number means that no potency is given here. Activity calls are given as the source filed them. Calls come from the whole dose curve; as a rule, active = well fitted cell-killing curve with a large enough effect; inconclusive = small, poorly fitted or top-dose-only effect, or effect the other way; inactive = no such curve, though single readings can be large or run the other way.
# Assay: Viability qHTS for spleen associated tyrosine kinase inhibitor (SYKi) naive MV4-11 cells (AID 1963823); note: nearly all actives have a fitted effect of over 40% in size
# Conditions: MV4-11 AML viability, CellTiter-Glo luminescence, 72 h; series mostly up to 45 µM
# Outline: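 Viability of MV4-11 AML cells lacking prior SYK inhibitor exposure is scored by CellTiter-Glo luminescence following 72 hr compound incubation at 37 C, 5% CO2, seeded at 500 cells per well.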
# Potency is the fitted concentration of half-maximal effect.
row,SMILES,Potency
1,CN[C@@H]1Cc2cccc3[nH]c(=O)n(c23)C1,inactive
2,C#C[C@]1(O)CC[C@H]2[C@@H]3CC[C@H]4Cc5nc6nc7ccccc7n6cc5C[C@]4(C)[C@H]3CC[C@@]21C,9200 nM (active)
3,COCC(C(=O)OC1CC2CCC(C1)N2C)c1ccccc1 (stereo not given),inactive
4,O=C(N[C@H]1CN2CCC1CC2)c1ccc(Cl)cc1,inactive
5,COc1ccc(C(=O)c2c(C)n(CCN3CCOCC3)c3ccccc23)cc1,26600 nM (active)
6,COC(=O)C12C(=O)C(C)(O)C(=O)C1(C)C(C)=CC1C34CCC(OC3=O)C(C)(CO)C4CCC12C (stereo not given),inactive

# Assay: Viability qHTS for spleen associated tyrosine kinase inhibitor (SYKi) drug resistant MV4-11 cells (AID 1963824); note: nearly all actives have a fitted effect of over 35% in size
# Conditions: SYKi-resistant MV4-11 viability, CellTiter-Glo, 72 h; series mostly up to 45 µM
# Outline: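 CellTiter-Glo luminescence, read 10 min after reagent addition, reports viability after a 72 hr compound exposure. Cells are an MV4-11 line made resistant to SYK inhibition, seeded at 500 per well onto compound-containing plates.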
row,SMILES,Potency
1,CC12Cc3cn[nH]c3C=C1CCC1C2CCC2(C)C1CCC2(C)O (stereo not given),20.6 µM (active)
2,CC1=C[C@H]2O[C@@H]3[C@H](O)[C@@H](O)[C@](C)([C@@]2(CO)C[C@@H]1O)[C@]31CO1,0.731 µM (active)
3,C=C(C)[C@H]1Cc2c(ccc3c2O[C@@H]2COc4cc(OC)c(OC)cc4[C@@H]2C3=O)O1,0.0376 µM (active)
4,Cc1[nH]nc2ccc(-c3cncc(OC[C@@H](N)Cc4c[nH]c5ccccc45)c3)cc12,65.1 nM (active) and 105 nM (active)
5,N[C@@H](Cc1ccc(N(CCCl)CCCl)cc1)C(=O)O,7.5 µM (active) and 742 nM (active)
6,CO[C@H]1C[C@H](O[C@H]2CC[C@]3(C=O)[C@H]4CC[C@]5(C)[C@@H](C6=CC(=O)OC6)CC[C@]5(O)[C@@H]4CC[C@]3(O)C2)O[C@H](C)[C@H]1O,0.0399 µM (active)
7,COc1cc(O)c2c(c1)CCC[C@@H](O)[C@H](O)C(=O)/C=C\C[C@H](C)OC2=O,2.86 µM (active)
8,COC[C@]12CN(C)C3C4[C@H](OC)[C@H]1C3(C(OC)C[C@H]2O)[C@H]1C[C@@]2(O)[C@H](OC(=O)c3ccccc3)[C@@H]1[C@]4(O)[C@@H](O)[C@@H]2OC (stereo not given in full),inactive
9,CC(C)(C)c1cc(C=C(C#N)C#N)cc(Br)c1O,16.6 µM (active)
10,O=P1(NCCCl)OCCCN1CCCl (stereo not given),inactive
11,CC[C@H](C)[C@@H]([C@@H](CC(=O)N1CCC[C@H]1[C@H](OC)[C@@H](C)C(=O)N[C@@H](Cc1ccccc1)c1nccs1)OC)N(C)C(=O)[C@@H](NC(=O)C(C)(C)N)C(C)C,inactive
12,CCOc1ccccc1-n1c(C(C)N2CCN(C(=O)COc3ccc(Cl)cc3)CC2)nc2ccccc2c1=O (stereo not given),1.46 µM (active) and 1.32 µM (active)
13,CN1C(=O)COc2c(C(=O)NC3CN4CCC3CC4)cc(Cl)cc21 (stereo not given),inactive
14,CN1C[C@@H]2CN(c3ccc(-c4ccccc4)nn3)C[C@@H]2C1,0.58 µM (active)
15,C[C@]12CC[C@H]3[C@@H]([C@H](O)CC4=CC(=O)CC[C@@]43C)[C@@H]1CC[C@@H]2O,inactive
16,CC(NC(C)(C)C)C(=O)c1cccc(Cl)c1 (stereo not given),inactive
17,CC[C@@H](C(N)=O)N1CCCC1=O,inactive
18,NCC1(CC(=O)O)CCCCC1,inactive
19,Fc1cc(F)c2c(c1)C1C=CCC1C(c1cccnc1)N2 (stereo not given),2.91 µM (active)
20,C=CC(C)(C)c1[nH]c2c(CC=C(C)C)cc(CC=C(C)C)cc2c1C[C@@H]1NC(=O)[C@H](C)NC1=O,inactive

row,SMILES,Potency
1,CN1CCCC1CCOC(c1cc2nccc(C(=O)O)c2[nH]1)c1ccccc1Cl (stereo not given),inactive
2,CC(C)(O)/C=C/C(=O)[C@](C)(O)[C@H]1[C@H](O)C[C@@]2(C)[C@@H]3CC=C4[C@@H](C[C@H](O)C(=O)C4(C)C)[C@]3(C)C(=O)C[C@]12C,0.282 µM (active)
3,COc1cc2c(cc1OC)[C@@]13CCN4CC5=CCO[C@H]6CC(=O)N2[C@H]1[C@H]6[C@H]5C[C@H]43,inactive
4,CCN1CC2(COC)C3[C@@H](OC)C4C1C3(C1C[C@]3(O)[C@H](OC(=O)c5ccccc5)C1[C@]4(OC(C)=O)[C@@H](O)[C@@H]3OC)[C@H](OC)C[C@H]2O (stereo not given in full),inactive
5,CCNC(=O)C[C@@H]1N=C(c2ccc(Cl)cc2)c2cc(OC)ccc2-n2c(C)nnc21,461 nM (active) and 417 nM (active)
6,CCCCCCCCC(=O)NCc1ccc(O)c(OC)c1,inactive
7,Cc1ncc(OC[C@@]2(c3cccc(F)c3)C[C@H]2C(=O)Nc2ccc(F)cn2)c(C)n1,inactive
8,CN1CCN(c2ccc([N+](=O)[O-])c3no[n+]([O-])c23)CC1,8.33 µM (active)
9,CC(C)c1cccc(C(C)C)c1O,inactive
10,COC1CC(O[C@H]2CC[C@]3(C=O)C4CC[C@]5(C)[C@@H](C6=CC(=O)OC6)CC[C@]5(O)[C@@H]4CC[C@@H]3C2)OC(C)C1O[C@@H]1O[C@H](CO)[C@@H](O[C@@H]2O[C@H](CO)[C@@H](O)[C@H](O)[C@H]2O)[C@H](O)[C@H]1O (stereo not given in full),0.123 µM (active)
11,COC(=O)[C@@H](N)CCCN=C(N)N[N+](=O)[O-],inactive
12,CCCN1CCO[C@H]2c3cc(O)ccc3OC[C@@H]21,inactive
13,CO[C@@H]1[C@H](O)[C@@H](O[C@@H]2C[C@H]3CC[C@@H]4C(CC[C@]5(C)[C@@H](C6=CC(=O)OC6)CC[C@]45O)[C@@]3(C)[C@H](O)C2)O[C@H](C)[C@@H]1O[C@@H]1O[C@H](CO)[C@@H](O)[C@H](O)[C@H]1O (stereo not given in full),0.0544 µM (active)
14,CN[C@@H]1Cc2cccc3[nH]c(=O)n(c23)C1,inactive
15,C#C[C@]1(O)CC[C@H]2[C@@H]3CC[C@H]4Cc5nc6nc7ccccc7n6cc5C[C@]4(C)[C@H]3CC[C@@]21C,7.31 µM (active)
16,COCC(C(=O)OC1CC2CCC(C1)N2C)c1ccccc1 (stereo not given),inactive
17,O=C(N[C@H]1CN2CCC1CC2)c1ccc(Cl)cc1,inactive
18,COc1ccc(C(=O)c2c(C)n(CCN3CCOCC3)c3ccccc23)cc1,16.6 µM (active)
19,COC(=O)C12C(=O)C(C)(O)C(=O)C1(C)C(C)=CC1C34CCC(OC3=O)C(C)(CO)C4CCC12C (stereo not given),inactive

# Source: PubChem BioAssay (NCATS)
